D1 PAM: human D1 dopamine receptor positive modulation. P21728. HEK293 TREx D1 cells, calcium flux, dopamine EC20 potentiation. potentiation, % at 10 µM. actives 0.036% (n = 360,000). AID 504651; in the data active = potentiation above about 30%; also: 0% is about no effect
Target sequence (P21728 whole entry, looked up): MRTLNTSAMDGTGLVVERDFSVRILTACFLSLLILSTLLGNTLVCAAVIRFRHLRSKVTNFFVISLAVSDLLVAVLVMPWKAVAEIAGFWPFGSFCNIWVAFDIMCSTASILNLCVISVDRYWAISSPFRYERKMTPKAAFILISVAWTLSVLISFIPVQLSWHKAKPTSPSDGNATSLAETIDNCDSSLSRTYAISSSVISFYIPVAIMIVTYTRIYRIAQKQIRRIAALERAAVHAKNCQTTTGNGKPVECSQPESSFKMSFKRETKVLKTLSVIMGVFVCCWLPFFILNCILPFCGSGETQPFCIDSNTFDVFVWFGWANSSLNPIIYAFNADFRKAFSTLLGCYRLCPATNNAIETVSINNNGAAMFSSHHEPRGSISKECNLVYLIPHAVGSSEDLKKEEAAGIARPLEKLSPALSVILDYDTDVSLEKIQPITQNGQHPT
D3 ag: D3 dopamine receptor (human) agonism | max activation, % | actives 0.58% (n = 410,000) | D3R DiscoveRx beta-arrestin cells, luminescence, 90 min; in the data active = max activation above about 30%; also: 0% is about no effect
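Agonist-mode cell screen: cells plated at 1500/well and incubated overnight at 37 °C, then exposed to library compounds for 90 min at 37 °C. Detection reagent was added for 30–60 min at room temperature, and luminescence was read.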
D3 antag: D3 dopamine receptor (human) antagonism; P35462; D3R cells, DiscoveRx beta-arrestin luminescence, antagonist mode; stronger effect = lower value; max response, negative = inhibition, %; actives 2.5% (n = 360,000); AID 652054; in the data active = max response below about -50%; inconclusive = no clear call, values can overlap the other calls; also: % is scaled to controls: 0 for no effect and ±100 for the full control effect
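Cells plated overnight at 1500 cells/well, then exposed to library compounds with dopamine controls for 90 minutes at 37 degrees C. DiscoveRx reagent added for 30–60 minutes at room temperature; luminescence read, quantitative HTS format.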
D1 agonist: agonists of human D1 dopamine receptor; P21728; HEK293 T-REx D1 cells, calcium flux, agonist mode; activation, % at 2 µM; actives 1% (n = 360,000); AID 504660; in the data active = activation above about 30%; also: 0% is about no effect
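Agonism was scored from calcium flux recorded over 180 s (1 read/s) after pintool compound addition, following a 10-cycle baseline. Cells were inducible force-coupled HEK293 TREx D1, plated overnight at 30 C and loaded with no-wash calcium dye.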
D1 antagonist: antagonists of human D1 dopamine receptor | P21728 | HEK293 TREx D1 cells, calcium flux, dopamine EC80; stronger effect = lower value | activity change, negative = inhibition, % at 10 µM | actives 3.2% (n = 360,000); in the data active = activity change below about -30%; also: % is scaled to controls: 0 for no effect and ±100 for the full control effect
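Antagonism measured as reduced calcium response to an EC80 dopamine addition following 180 s compound pre-read; cells were inducible HEK293 Trex D1 plated overnight at 30 C, read kinetically at 1 cycle/sec.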
* = called active by the depositor. Shown are actives, neighbours in structure and some others; about 6% of the full set was active somewhere.

Results for O=C(NCc1ccccc1Cl)C(=O)NCC1OCCN1S(=O)(=O)c1cccs1 (stereo not given) ?
D1 PAM: -4.8; D3 ag: 0.1; D3 antag: 8.1; D1 agonist: 7.1; D1 antagonist: -11.4

Results for O=C(CN(Cc1ccccc1)C(=O)CCC(=O)Nc1nccs1)NCc1ccc(F)cc1 ?
D1 PAM: -5.8; D3 ag: -17.1; D3 antag: -0.3; D1 agonist: -0.5; D1 antagonist: -5.2

Results for CCCCn1nc(C(=O)N(CCOC)c2c(N)n(CCCC)c(=O)[nH]c2=O)c2ccccc2c1=O ?
D3 ag: 0.6; D3 antag: 8.1; D1 agonist: 5.7; D1 antagonist: -30.4*

How did O=C(Nc1ccc(Cl)cc1)N1CCSC1=NCc1ccccc1 do in these assays?
D1 PAM: 1.4; D3 ag: 0.6; D3 antag: 18.4; D1 agonist: 2.7; D1 antagonist: -1.3

What do the screens show for `O=C(COc1ccc(Cl)cc1Cl)NC(=S)Nc1ccc(CN2CCOCC2)cc1`?
D1 PAM: -4.7; D3 ag: 2.0; D3 antag: 8.8; D1 agonist: 13.5; D1 antagonist: -40.3*

Results for CN1CCN(NC(=O)NC2CCCCC2)CC1 ?
D1 PAM: 1.8; D3 ag: 2.0; D3 antag: -5.7; D1 agonist: 27.6; D1 antagonist: -39.0*

What do the screens show for `Cc1ccccc1NC(=O)CN1C(=O)CCn2nc(-c3cccn3C)cc21`?
D1 PAM: -0.3; D3 ag: 10.5; D1 agonist: 3.5; D1 antagonist: -1.7

How did Clc1ccccc1OCCCn1ccnc1 do in these assays?
D1 PAM: -2.4; D3 ag: -6.8; D3 antag: -0.6; D1 agonist: 4.1; D1 antagonist: -1.6

Results for CC(C)c1ccc(Nc2c([N+](=O)[O-])c(=O)n(C)c3ccccc23)cc1 ?
D1 PAM: -4.6; D3 ag: -5.8; D3 antag: 0.0; D1 agonist: 2.3; D1 antagonist: -49.6*

Results for CC1=C(C(N)=O)C(c2ccc(Br)cc2)n2nc(CCCO)nc2N1 (stereo not given) ?
D1 PAM: -10.9; D3 ag: 1.7; D3 antag: 17.4; D1 agonist: 4.2; D1 antagonist: 0.2

What do the screens show for `CCOC(=O)c1c(C)sc(-c2c(-c3ccc(OC)c(F)c3)[nH]c3[nH]c(=O)[nH]c(=O)c23)c1O`?
D1 PAM: -1.4; D3 ag: 3.1; D1 agonist: 5.6; D1 antagonist: -12.3

Results for OC(COc1ccccc1)CN1CCN(c2ccccc2)CC1 (stereo not given) ?
D3 ag: -4.0; D3 antag: -70.9*

What do the screens show for `COc1ccc(N2CCN(S(=O)(=O)c3ccc(F)c(C(=O)Nc4ccccc4Cl)c3)CC2)cc1`?
D1 PAM: -1.1; D3 ag: 8.3; D1 agonist: -2.6; D1 antagonist: -0.3

What do the screens show for `COc1cnc(-c2ccccn2)nc1Sc1cccc(Cl)c1`?
D1 PAM: 3.1; D3 ag: -5.4; D3 antag: -70.7*; D1 agonist: 2.0; D1 antagonist: 29.8

Results for C/C(=N\NC(=O)C1(C)CC1(Br)Br)c1cccc(NC(=O)c2ccc(C)o2)c1 (stereo not given) ?
D1 PAM: -4.8; D3 ag: 36.6*; D3 antag: 77.4; D1 agonist: 5.7; D1 antagonist: -2.0

Results for O=S(=O)(c1ccc(OCC(O)CN2CCN(c3ccc(F)cc3)CC2)cc1)N1CCOCC1 (stereo not given) ?
D1 PAM: -2.9; D3 ag: -17.8; D3 antag: -24.5; D1 agonist: 8.6; D1 antagonist: -21.2

Results for O=C(CCS(=O)(=O)c1cccc2nonc12)N1CCOCC1 ?
D1 PAM: -0.9; D3 ag: -4.0; D3 antag: -25.4; D1 agonist: 1.1; D1 antagonist: 26.6

How did Cc1ccc(C)c(OCc2cc(C(=O)NC3CCN(Cc4ccccc4)CC3)no2)c1 do in these assays?
D1 PAM: -8.2; D3 ag: -26.6; D3 antag: -92.6*; D1 agonist: 14.7; D1 antagonist: -10.9

How did NC(=O)c1ccsc1NC(=O)COC(=O)Cc1c[nH]c2ccccc12 do in these assays?
D1 PAM: -9.8; D3 ag: 22.4; D3 antag: 10.4; D1 agonist: 14.4; D1 antagonist: -34.1*

From PubChem BioAssay
